The source of these data is PubChem BioAssay (NCI).

Structures are written as SMILES. Compounds without any hit were thinned out: in the full panel of roughly 79,000, 15% have a hit. Unmarked numbers belong to inactive results. Cut-off read from the data, not from the text of the source: active = growth inhibition above about 70%; inactive = the rest.

A short description of the experiment: NCI Yeast Anticancer Drug Screen. Data for the mlh1 rad18 strain (AID 175). As to conditions: S. cerevisiae mlh1 rad18 strain growth inhibition, stronger effect = higher value; at 50.0 µM unless noted. The method, boiled down: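 Cells of a genetically altered yeast strain, deficient in DNA damage repair, were treated with compound. Their growth was then compared with that of vehicle-treated cultures to give inhibition.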
Turning to `CC(=O)Oc1cccc2c1C(=O)c1c(OC(C)=O)cc(C)cc1C2=O`, the growth inhibition is -15.6%.

As to `CC(C)C1Oc2ccc(Br)cc2C1O` (stereo not given), the growth inhibition is 5.6%.

With `NC(=S)/N=C(/c1nc2ccc(Cl)cc2[nH]c1=O)C(O)c1ccccc1Cl` (stereo not given), the growth inhibition was 5.75%.

Regarding `CC1=CP(=O)(c2ccccc2)CC1` (stereo not given) (tested in a mixture with another compound), the growth inhibition is 1.2%.

With `CC(=O)c1ccc(Cl)cc1Cl`, the growth inhibition is -38.5%.

In the case of `CCOC(=O)CSc1nc(-c2ccccc2)c(C#N)c(=O)[nH]1`, the growth inhibition is -61%.

Consider `CN1CCC(O)CC1`, for which the growth inhibition is -3%.

As for `O=C(Cc1nc2ccccc2s1)C(=O)Nc1cccc(C(F)(F)F)c1`, the growth inhibition was -6%.

For `CCC1=CCN(c2ccccn2)OC1c1ccc(OC)cc1` (stereo not given), the growth inhibition is 24.1%.

Take `CCOC(=O)c1cccc(N)c1C(=O)OCCN(CC)CC`: the growth inhibition was 3.55%.

Regarding `CC(=O)Oc1c(I)cc(Cc2nc(C)oc2C)cc1I`, the growth inhibition was -4.8%.

As to `NC1N=Nc2ccccc21` (stereo not given), the growth inhibition was 41.3%.

As for `Cc1cc(N(CCC#N)CCC#N)ccc1/C=N/NC(=O)c1ccccc1`, the growth inhibition is -47.5%.

On to `CC/C(=N/NC(N)=O)c1ccc(C)cc1`, for which the growth inhibition is -8.9%.

As for `CC[O-].CC[O-].CN(C)c1ccc([O-])cc1.CN(C)c1ccc([O-])cc1.[Ti+4]`, the growth inhibition was -1.8%.

As for `CC(=O)OCC(C)(O)C#N` (stereo not given), the growth inhibition is -22.6%.

Regarding `CC(=NCCCCN=C(C)c1cc(O)cc(Br)c1O)c1cc(O)cc(Br)c1O.[Co]`, the growth inhibition is 24.4%.

In the case of `O=C1c2ccccc2C(=O)N1c1ccc(OCCN2CCCCC2)cc1`, the growth inhibition was 18.4%.

With `CCOc1c(N=Nc2ccc(Cl)cc2Cl)c(C)nn1C(=S)SC`, the growth inhibition was 19.6%.

Take `NC(=O)C1CC1`: the growth inhibition is -4%.
